Results filed as inconclusive are left out. Where a call stands in place of a potency, no number is given. Calls of active or inactive are those of the source. Calls follow the shape of the dose curve; as a rule, active = well fitted cell-killing curve with a large enough effect in the repeat runs; inconclusive = weak or mixed curves, or effect the other way; inactive = flat fitted curve, though single readings scatter.
How the values were obtained:
[1] = cAMP Responsive Elements (CRE) small molecule antagonists, cell-based qHTS assay: qHTS cell viability counter screen (AID 2060913); also: nearly all actives have a fitted effect of over 40% in size
In short: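 HEK293T CRE-bla, 2,000 cells/well, 18 h preincubation; cpd in DMSO + NKH477 0.25 uM final, 3 h 37 C/5% CO2; LiveBLAzer 2 h RT, then CellTiter-Glo 30 min RT, luminescence.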

[2] = cAMP Responsive Elements (CRE) small molecule agonists, cell-based qHTS assay: qHTS cell viability counter screen (AID 2060914);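 also: viability read after 3 h of compound exposure; nearly all actives have a fitted effect of over 50% in size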
In short: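 Cells are seeded and incubated 18 h, treated with compounds in DMSO for 3 h, read for the bla reporter, then given CellTiter-Glo; luminescence is measured after 30 min at room temperature.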

| Structure (SMILES) | Potency [1] | Potency [2] |
| --- | --- | --- |
| CCOC(=O)CC | inactive | inactive |
| CN[C@@H]1[C@H](O)[C@H](NC)[C@H]2O[C@@]3(O)C(=O)C[C@@H](C)O[C@H]3O[C@@H]2[C@H]1O | inactive | inactive |
| O=C(Cl)c1c(Cl)c(Cl)c(C(=O)Cl)c(Cl)c1Cl | inactive | inactive |
| Cc1ccc2c(c1[N+](=O)[O-])C(=O)c1ccccc1C2=O | inactive | inactive |
| O=C[C@H](O)[C@@H](O)[C@H](O)[C@H](O)CO | inactive | inactive |
| COC(=O)CC(=O)C(C)(C)C | inactive | inactive |
| O=C(O)c1cc(C(=O)O)c(C(=O)O)cc1C(=O)O | inactive | inactive |
| O=S(=O)(O)c1cc(O)c2ccc(Nc3ccccc3)cc2c1 | inactive | inactive |
| NCCNc1cccc2ccccc12 | inactive | inactive |
| CCCCCCCCCC(C)=O | inactive | inactive |
| OC[C@@H](O)C(O)[C@@H](O)CO (stereo partly drawn) | inactive | inactive |
| OC[C@H]1O[C@@H](O[C@H]2[C@H](O)[C@@H](O)[C@H](O)O[C@@H]2CO)[C@H](O)[C@@H](O)[C@H]1O | inactive | inactive |
| O=C(NS(=O)(=O)/C=C/c1ccccc1)c1ccc(F)cc1Cl | inactive | inactive |
| COC(=O)c1ccccc1C | inactive | inactive |

— PubChem BioAssay (Tox21)
